An excerpt weighted towards active compounds, which were near 4.7% of everything screened.
ATG4B inhibitor: ATG4B (human) cysteine protease inhibition; Q9Y4P1; ATG4B cleavage of LC3-PLA2, NBD-HPC fluorescence, 1 h; inhibition, % at 8.33 µM; actives 0.51% (n = 340,000); AID 504462; in the data active = inhibition above about 40%
Target sequence (Q9Y4P1 whole entry, looked up): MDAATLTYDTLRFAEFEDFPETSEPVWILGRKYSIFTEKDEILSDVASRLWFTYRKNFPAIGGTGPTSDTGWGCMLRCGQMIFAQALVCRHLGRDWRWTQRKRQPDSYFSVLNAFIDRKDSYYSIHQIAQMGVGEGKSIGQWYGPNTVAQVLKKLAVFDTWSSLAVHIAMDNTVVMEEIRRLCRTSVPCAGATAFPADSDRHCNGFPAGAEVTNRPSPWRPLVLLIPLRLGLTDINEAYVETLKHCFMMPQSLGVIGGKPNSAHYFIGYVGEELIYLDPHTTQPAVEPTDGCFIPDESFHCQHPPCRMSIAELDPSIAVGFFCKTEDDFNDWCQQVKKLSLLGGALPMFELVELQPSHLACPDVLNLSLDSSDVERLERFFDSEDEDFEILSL
tim10-1 inh: tim10-1 yeast growth inhibition; S. cerevisiae tim10-1 ts strain growth, BacTiter-Glo, 24 h; inhibition, % at 20 µM; actives 2.2% (n = 330,000);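 active = inhibition of at least 40%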;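 note: mutant grown at 25 °C; 0% = DMSO wells with yeast and 100% = wells holding no yeast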
tim23-1 inh: growth inhibitors of tim23-1 mutant yeast. S. cerevisiae tim23-1 growth, BacTiter-Glo luminescence, 24 h. actives 1.3% (n = 330,000). AID 463212. inhibition, % at 20 µM;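 active = growth inhibition of the mutant yeast at or above 50%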;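 note: temperature-sensitive mutant grown at 25 °C; plate controls were DMSO-treated mutant yeast for no effect and medium wells lacking yeast for full effect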
SKKanGAS inh: SKKanGAS growth inhibition; inhibition, % at 7.5 µM; S. pyogenes SKKanGAS, kanamycin growth, BacTiter-Glo, 6 h; actives 1.3% (n = 300,000);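 active = mean replicate score, as percent of positive control median, at least 50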;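 note: strain carries kanamycin resistance gene driven by streptokinase promoter and grows in 40 µg/ml kanamycin; loss of luminescence reflects streptokinase promoter inhibition or plain growth inhibition; 0% = median of DMSO wells and 100% = positive control at its reference dose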
PfHsp90 set2: growth inhibition of yeast expressing Plasmodium Hsp90 | S. cerevisiae expressing PfHsp90, BacTiter-Glo ATP, 48 h; yeast lacking PDR1 and PDR3 efflux regulators | inhibition, % at 9.4 µM | actives 0.32% (n = 310,000) | AID 504621;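 active = every replicate shows inhibition above about 80%, whatever the replicate mean, limit read from the data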;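 note: 0% = DMSO neutral controls and 100% = 20 µM radicicol positive controls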
TIM10 inh: growth inhibitors of TIM10 yeast strain; S. cerevisiae TIM10 strain growth, BacTiter-Glo luminescence, 24 h; AID 463195; actives 1.4% (n = 330,000); inhibition, % at 10 µM;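 active = inhibition of 40% or more at the single tested concentration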;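 note: wild-type TIM10 isogenic control strain grown at permissive 25 °C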
tim23-1 conf: tim23-1 yeast growth inhibition, confirmed; shares compounds with tim23-1 inh; S. cerevisiae tim23-1 growth, BacTiter-Glo luminescence, 24 h; inhibition, % at 20 µM; actives 83% (n = 4,400);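 active = inhibition above about 39% in either of two replicate wells at 20 µM, limit read from the data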;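 note: temperature-sensitive tim23-1 mutant grown at 25 °C; 0% = DMSO wells with yeast and 100% = medium wells without yeast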
Starred values were filed as active, the others as inactive.

CC1CN(S(=O)(=O)c2ccc(C(=O)Nc3nnc(-c4ccco4)o3)cc2)CC(C)O1 (stereo unspecified) was read as ATG4B inhibitor -3.3, tim10-1 inh 12.5, tim23-1 inh 18.2, SKKanGAS inh 5.8, PfHsp90 set2 -17.8 and TIM10 inh -0.1.
For Cc1ccc(NC(=O)/C(C#N)=C(\N)C(Cl)(Cl)Cl)nc1 the results were ATG4B inhibitor -3.0, tim10-1 inh 16.7, tim23-1 inh 70.6*, SKKanGAS inh 10.0, PfHsp90 set2 -1.1, TIM10 inh 39.7 and tim23-1 conf 71.4*.
`CCN1CCN(c2nnc(-c3ccccc3)c3ccccc23)CC1` gave ATG4B inhibitor -1.0, tim10-1 inh -4.6, tim23-1 inh -2.5, SKKanGAS inh 0.0, PfHsp90 set2 -14.6 and TIM10 inh 11.4.
`COc1ccc(Sc2nc(-c3ccccn3)ncc2OC)cc1` gave ATG4B inhibitor 11.9, tim10-1 inh 27.2, tim23-1 inh 43.5, SKKanGAS inh 10.5, PfHsp90 set2 6.9 and TIM10 inh 30.4.
Screening CCCCCOc1ccc(CSCCNC(=S)Nc2ccccc2)cc1 returned ATG4B inhibitor 2.8, tim10-1 inh 5.1, tim23-1 inh 12.0, SKKanGAS inh 25.4, PfHsp90 set2 -4.4 and TIM10 inh 22.5.
COc1ccc(N2CCOCC2)c(NC(=O)c2ccc(Br)o2)c1 was read as ATG4B inhibitor 8.4, tim10-1 inh 30.3, tim23-1 inh 52.1*, SKKanGAS inh -6.3, PfHsp90 set2 19.7, TIM10 inh -6.1 and tim23-1 conf 38.6*.
For CCNC(=O)CCSc1nc(C)cc(C)n1 the results were ATG4B inhibitor -11.5, tim10-1 inh 7.1, tim23-1 inh 25.9, SKKanGAS inh -3.2 and TIM10 inh -7.6.
For NNC(=O)c1cc2cc(Oc3ccccc3)ccc2[nH]1 the results were ATG4B inhibitor -10.0, tim10-1 inh 37.4, tim23-1 inh 58.9*, SKKanGAS inh 17.0, PfHsp90 set2 13.3, TIM10 inh 25.9 and tim23-1 conf 14.8.
Screening N#Cc1c(-c2ccccc2)cc(-c2ccc(O)cc2)nc1N returned ATG4B inhibitor -11.5, tim10-1 inh 9.0, tim23-1 inh 54.2*, SKKanGAS inh 3.1, PfHsp90 set2 -36.0, TIM10 inh -5.1 and tim23-1 conf 56.8*.
O=C(NCc1ccccn1)C1CCC(=O)N1C1CCCC1 (stereo unspecified) was read as ATG4B inhibitor -3.0, tim10-1 inh -6.8, tim23-1 inh 12.3, SKKanGAS inh -3.6, PfHsp90 set2 0.4 and TIM10 inh 1.5.
Cc1ncc(/C=C2\C(=O)Nc3ccccc32)[nH]1 was read as ATG4B inhibitor -10.7, tim10-1 inh 11.6, tim23-1 inh -29.7, SKKanGAS inh -7.0 and TIM10 inh 29.2.
For COc1ccc(N=Cc2c(O)ccc3ccccc23)cc1 the results were ATG4B inhibitor -10.8, tim10-1 inh 35.0, tim23-1 inh 56.8*, SKKanGAS inh -5.9, PfHsp90 set2 1.3, TIM10 inh 18.7 and tim23-1 conf 57.4*.
For O=C(Nc1ncc(Cc2cccc(Cl)c2)s1)C1CCCO1 (stereo unspecified) the results were ATG4B inhibitor -4.7, tim10-1 inh 27.7, tim23-1 inh 50.3*, SKKanGAS inh 4.2, PfHsp90 set2 -10.2, TIM10 inh 27.5 and tim23-1 conf 43.0*.
`Cc1ccc(C(=O)N2CC(C(=O)O)C2)cc1` gave ATG4B inhibitor -0.5, tim10-1 inh 3.3, tim23-1 inh 5.3, SKKanGAS inh -2.5, PfHsp90 set2 1.2 and TIM10 inh 2.8.
Screening CNC(=O)N(O)C1N(/N=C/c2ccccc2OC)C(=S)SC1(C)C (stereo unspecified) returned ATG4B inhibitor -0.1, tim10-1 inh 9.1, tim23-1 inh 7.1, SKKanGAS inh -3.8, PfHsp90 set2 6.0 and TIM10 inh -12.2.
`O=C(Nc1ccc2c(c1)OCO2)c1ccc(Br)s1` gave ATG4B inhibitor 3.2, tim10-1 inh -32.0, tim23-1 inh -13.8, SKKanGAS inh 1.5, PfHsp90 set2 -0.4 and TIM10 inh 1.5.
`Cc1ccc(C(=O)CSc2nnnn2Cc2ccccc2)cc1C` gave ATG4B inhibitor 3.9, tim10-1 inh 22.0, tim23-1 inh 50.5*, SKKanGAS inh -4.0, PfHsp90 set2 23.4, TIM10 inh 16.2 and tim23-1 conf 49.0*.
O=S1(=O)CCN2C(c3cccc4ccccc34)=CSC2=N1 was read as ATG4B inhibitor -5.3, tim10-1 inh 3.4, tim23-1 inh 6.8, SKKanGAS inh -5.2, PfHsp90 set2 5.9 and TIM10 inh 5.6.
CC(C)C(=O)Nc1cccc(-c2nc3ccccc3o2)c1 was read as ATG4B inhibitor -7.2, tim10-1 inh 23.2, tim23-1 inh 14.7, SKKanGAS inh -0.7, PfHsp90 set2 14.3 and TIM10 inh 17.4.
For COc1cccc(Nc2nc(-c3ccc(O)cc3)cs2)c1 the results were ATG4B inhibitor -4.3, tim10-1 inh 19.6, tim23-1 inh 54.5*, SKKanGAS inh 3.5, TIM10 inh 16.0 and tim23-1 conf 53.4*.
OCCN(CCO)c1ccc2ccccc2c1 was read as ATG4B inhibitor -3.0, tim10-1 inh -0.2, tim23-1 inh 0.6, SKKanGAS inh 0.7, PfHsp90 set2 -6.4 and TIM10 inh 7.8.
Screening CC(=O)C1=C(C)Nc2ncnn2C1c1ccccc1Cl (stereo unspecified) returned ATG4B inhibitor 8.7, tim10-1 inh -5.7, tim23-1 inh -2.1, SKKanGAS inh -0.8, PfHsp90 set2 -15.3 and TIM10 inh -0.1.
CCC(=O)OCC(=O)[C@@]1(OC(=O)CC)[C@@H](C)C[C@H]2[C@@H]3CCC4=CC(=O)C=C[C@]4(C)[C@@]3(Cl)[C@@H](O)C[C@@]21C was read as ATG4B inhibitor -5.2, tim10-1 inh 34.9, tim23-1 inh 54.9*, PfHsp90 set2 -32.6, TIM10 inh 24.2 and tim23-1 conf 40.0*.
Screening O=c1[nH]c(CCl)nc2cc(-c3ccc(F)cc3)sc12 returned ATG4B inhibitor 0.1, tim10-1 inh 21.2, tim23-1 inh 59.5*, SKKanGAS inh 10.3, PfHsp90 set2 19.3, TIM10 inh 35.5 and tim23-1 conf 57.5*.
For CCOc1ccc(C(C)=O)cc1COC(=O)CNC(=O)C12CC3CC(CC(C3)C1)C2 the results were ATG4B inhibitor -1.4, tim10-1 inh 26.1, tim23-1 inh 50.3*, PfHsp90 set2 -7.0, TIM10 inh 22.5 and tim23-1 conf 35.2.
